# From PubChem BioAssay
# A selection: hits, their analogues and other compounds. The true share with any hit is near 2.4%.
# M1 ag – activates human CHRM1 receptor; CHO-K1 hM1, Fluo-8 calcium fluorescence, agonist mode; 0% DMSO, 100% acetylcholine EC100; activation, % at 3 µM; 360,000 tested, 0.33% active; AID 588814;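 active means activation above the run's mean compound activation plus 3 SD, cut at about 16% in these data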;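 further: peak over basal fluorescence ratio within a 140 s kinetic read after compound addition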
# Target sequence (P11229 whole entry, looked up): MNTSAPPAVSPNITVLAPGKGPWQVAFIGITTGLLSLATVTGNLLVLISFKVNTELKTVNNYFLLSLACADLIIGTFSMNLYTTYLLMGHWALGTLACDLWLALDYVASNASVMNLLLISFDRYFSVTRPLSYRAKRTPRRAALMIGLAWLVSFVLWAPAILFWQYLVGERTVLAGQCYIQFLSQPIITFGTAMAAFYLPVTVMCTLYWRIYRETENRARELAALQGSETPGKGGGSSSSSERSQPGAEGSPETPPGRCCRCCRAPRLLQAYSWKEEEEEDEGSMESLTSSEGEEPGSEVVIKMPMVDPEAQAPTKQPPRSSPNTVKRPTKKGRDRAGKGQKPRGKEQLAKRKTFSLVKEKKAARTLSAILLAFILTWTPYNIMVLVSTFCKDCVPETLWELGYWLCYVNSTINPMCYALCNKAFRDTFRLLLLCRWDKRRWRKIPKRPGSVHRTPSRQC
# CHO-K1 Ca PAM – counter-screen for M1 PAMs: effect in parental CHO-K1 cells | ATP EC20, Fluo-8 calcium fluorescence; 0% at ATP EC20, 100% at ATP max | activation, % at 3 µM | 360,000 tested, 0.02% active | AID 602247;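 active means activation above the run cutoff, the mean activation of all test compounds plus 3 SD, cut at about 40% in these data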;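 further: peak over basal fluorescence ratio in a 140 s read after ATP addition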
# M1 antag – blocks human M1 muscarinic receptor; P11229; CHO-K1 hM1, Fluo-8 calcium fluorescence, ACh EC80 antagonist; inhibition, % at 3 µM; 360,000 tested, 1.3% active;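 active means percent inhibition above its own plate's cutoff, namely the mean of that plate's compound wells plus 3 SD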;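 further: peak over basal fluorescence ratio during 140 s after agonist addition; 0% = ACh EC80 plus DMSO and 100% = DMSO alone without agonist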
# CHO-K1 Ca ag – counter-screen for M1 agonists: effect in parental CHO-K1 cells; Fluo-8 calcium fluorescence; scaled to maximal ATP response, vehicle zero; activation, % at 3 µM; 360,000 tested, 0.48% active; AID 602248; in the data active means activation above about 15%;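 further: untransfected CHO-K1 host cells lacking M1 receptor as counterscreen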
# CHRM1 PAM – potentiates human M1 receptor response to acetylcholine. AID 588819. CHO-K1 hM1, Fluo-8 calcium fluorescence, ACh EC20; 0% = ACh EC20, 100% = maximal ACh. activation, % at 3 µM. 360,000 tested, 0.088% active; in the data active means activation above about 19%, passing the limit was not always enough
# CHO-K1 Ca antag – nonselective inhibitor or artifact in parental CHO-K1 cells; ATP-induced calcium, Fluo-8 fluorescence; inhibition, % at 3 µM; 360,000 tested, 0.6% active;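 active means inhibition above a per-plate cutoff, the plate's mean sample inhibition plus 3 SD, cut at about 24% in these data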;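 further: 0% = DMSO plus EC80 ATP and 100% = DMSO alone without ATP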
# Numbers without * were called inactive.
SMILES,M1 ag,CHO-K1 Ca PAM,M1 antag,CHO-K1 Ca ag,CHRM1 PAM,CHO-K1 Ca antag
CC[C@@H](NCCCn1cnc2c(SC)ncnc21)c1ccccc1,-7,-1,-4,1,0,-5
CCOC(=O)C1CCCN(Cc2c(C(=O)N3CCOCC3)nc3ccccn23)C1 (centres undefined),23*,-7,14,0,-10,-12
COc1ccccc1N1CCN(Cc2nc(-c3ccc(F)cc3)oc2C)CC1,-9,16,3,3,0,2
NS(=O)(=O)c1ccc(CCNC(=O)c2ccc3c(c2)N(Cc2ccccc2)CCS3)cc1,0,5,37*,6,-14,-2
CC(C)(C)NC(=O)C1(C)CCC(=O)N1C1CCN(Cc2ccccc2)CC1 (centres undefined),-2,11,-3,0,1,-4
c1ccc(-c2ccccc2OCCN2CCCC2)cc1,-11,-24,68*,0,-29,18
COc1cnn(-c2ccc(C)cc2)c(=O)c1Br,-6,17,0,0,3,-19
O=C(NCCN1CCCCCC1)C1CCCN1S(=O)(=O)c1cccc2nsnc12 (centres undefined),-7,-22,-13,0,-5,18
CC(=O)c1ccc2c(c1)N(C)c1ccccc1S2,-2,4,-14,0,10,19
Cc1ccc2c(C)c(C(=O)N(Cc3cccs3)C3CCS(=O)(=O)C3)oc2c1 (centres undefined),16,1,2,0,24*,-5
CC(=O)Nc1ccc(C(=O)OCC(=O)N(c2ccccc2)C2CCS(=O)(=O)C2)cc1 (centres undefined),0,6,26,0,-8,2
O=C1CC(N2CCN(Cc3ccc4c(c3)OCO4)CC2)C(=O)N1c1ccccc1 (centres undefined),-7,23,4,2,-5,-18
CN1/C(=C\C(=O)c2ccco2)C(C)(C)c2ccccc21,0,1,31*,14,-10,39*
Cc1ncc(CN2CCCC(CCC(=O)NCc3ccc(F)c(F)c3)C2)s1 (centres undefined),-13,8,-2,0,-3,1
COc1ccc2nc3c(cc2c1)c(NC(=O)C1CCCO1)nn3CC(C)C (centres undefined),-2,-7,-2,1,-5,26*
COc1ccc(OC)c(C(=O)N2CCC(C(=O)c3ccc(F)cc3)CC2)c1,0,-7,12,1,-3,24*
CC(c1ccccc1)n1c(Br)nc2c1c(=O)[nH]c(=O)n2C (centres undefined),-2,5,-1,1,2,-4
O=C(CN1C(=O)NC2(CCCC2)C1=O)Nc1cc(S(=O)(=O)N2CCCCC2)ccc1Cl,-4,-11,-3,1,-2,-3
c1ccn2cc(C34CC5CC(CC(C5)C3)C4)nc2c1,-6,17,54*,1,-23,-25
COc1ccc(C(=O)NCC(=O)NCc2ccncc2)cc1,0,2,-10,3,7,-4
COc1ccccc1-[n+]1c(C)cc(/C=C2\Sc3ccccc3N2C)cc1C,36*,-7,83*,34*,-24,52*
CCC(C)NS(=O)(=O)c1ccc(S(=O)(=O)N2CCCC3(CCCCC3)C2)cc1 (centres undefined),-5,0,36*,3,-22,11
NC(=O)CSc1nc2ccccc2n1Cc1ccccc1,-8,17,-12,22*,14,0
Nc1ccc2nc3c(=O)n(C4CCCCC4)c(=O)[nH]c3nc2c1,100*,-12,29,95*,-15,30*
CCc1nc(SCC(=O)NCCc2ccccc2)c2oc3ccccc3c2n1,-4,25,-2,1,0,-12
SMILES,M1 ag,CHO-K1 Ca PAM,M1 antag,CHO-K1 Ca ag,CHRM1 PAM,CHO-K1 Ca antag
COc1ccc(CN2CCN(C(=O)Cn3ncn4cccc4c3=O)CC2)c(OC)c1OC,-2,11,-12,1,3,-4
Cc1ccccc1C1=NC(C(F)(F)F)(C(F)(F)F)c2c(n(C)c(=O)n(C)c2=O)N1,-4,-2,0,1,-1,8
COc1ccc(CCN=C(N)NS(=O)(=O)c2ccc(C)cc2)cc1OC,-5,9,-5,0,3,3
O=C(CN(C(=O)c1csnn1)c1cccc(C(F)(F)F)c1)NC1CCCC1,3,4,-4,1,9,1
CC(=O)c1c(C)[nH]c(C(=O)OCc2ccccc2)c1C,0,-15,4,2,-3,20
Cc1cccc(NC(=O)CN(c2ccc(F)cc2)S(C)(=O)=O)c1,0,14,-2,0,9,-8
Cc1cccc2cc3c(N)c(C(=O)N4CCc5ccccc54)sc3nc12,11,-1,30*,33*,-11,44*
CN1CCC(C2(O)c3ccccc3CCc3ccccc32)CC1,-9,12,57*,0,-23,-2
CN1CCN(CC/C=C2/c3ccccc3Sc3ccc(S(=O)(=O)N(C)C)cc32)CC1,-5,-6,-15,1,-8,7
O=[N+]([O-])c1nn(-c2ccc3c(c2)OCCO3)n(O)c1=NC1CCN(Cc2ccccc2)CC1,-9,-8,47*,0,-25,16
CCOC(=O)C1CCCN(C(=O)Nc2cccc(Cl)c2)C1 (centres undefined),55*,24,20,1,-24,-12
CC1(C(=O)NS(=O)(=O)c2ccc(F)cc2F)CCN1C(=O)Cc1ccc(Cl)cc1Cl (centres undefined),-3,-9,0,0,-1,27*
O=C(C1CCC(CNc2nc(=S)[nH]c3ccccc23)CC1)N1CCN(c2ccc(F)cc2)CC1 (centres undefined),-7,-10,33*,0,-13,-2
O=[N+]([O-])c1c(NCCCO)cc(Sc2nc3ccccc3s2)c2nonc12,-6,8,33*,6,-13,19
CCOC(=O)NC(=O)/C(C#N)=N/Nc1ccc(F)cc1,0,-6,-2,1,-3,27*
CO/N=C/c1ccc(N2CCN(C(=O)c3ccc(Cl)cc3Cl)CC2)c([N+](=O)[O-])c1,10,3,24*,12,-9,22
CCCNC(=O)c1nnsc1S(=O)c1ccc(Cl)cc1 (centres undefined),-5,23,5,8,-4,-3
Cc1c(Br)c([N+](=O)[O-])nn1C(C)C(=O)N1CCc2ccccc2C1 (centres undefined),-6,7,73*,3,-23,-6
COc1ccc(C2=NOC(Cn3nc(C(=O)NCc4ccc(C)cc4)cc3-c3ccccc3)C2)cc1 (centres undefined),-3,9,28,5,-13,-7
COc1ccc(/C=C/C(=O)NC(=S)NCC2CCCO2)cc1 (centres undefined),-6,6,6,4,-1,2
CCOC(=O)/C(C#N)=C/C=C1\C=Cc2ccccc2N1CC,-11,8,0,3,6,-11
